p53 reactivator – re-activators of mutant p53. H1299 p53-A138V BP100-luciferase reporter, luminescence, 24 h. Potency, µM (top dose mostly 92.2 µM), without a hit: at the highest dose activity change, positive = activation, most hits filed as activators. 320,000 tested, 0.063% active. AID 504706; further: % of control where 0% means no effect; nearly all actives have a fitted effect of over 45% in size
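H1299 (p53-null), stable ts p53-A138V + BP100-Luc; 1000 cells/well, Opti-MEM/10% FBS; cpd 4 pt, 1:5; 24 h, 37 deg C, 5% CO2; detection reagent 10 min RT; luminescence.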
FLuc modulator – inhibits or activates purified firefly luciferase, miR-21 counter-screen | purified FLuc, Km substrates, luminescence inhibition | Potency, µM (titrated, usually from 57.5 µM), for inactives: top-dose activity change, negative = inhibition, usual class: inhibitors | 360,000 tested, 6.9% active | AID 588342 | P08659;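 further: plate controls were vehicle for no effect and reference inhibitor for full effect; nearly all actives have a fitted effect of over 55% in size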
Target sequence (P08659 whole entry, looked up): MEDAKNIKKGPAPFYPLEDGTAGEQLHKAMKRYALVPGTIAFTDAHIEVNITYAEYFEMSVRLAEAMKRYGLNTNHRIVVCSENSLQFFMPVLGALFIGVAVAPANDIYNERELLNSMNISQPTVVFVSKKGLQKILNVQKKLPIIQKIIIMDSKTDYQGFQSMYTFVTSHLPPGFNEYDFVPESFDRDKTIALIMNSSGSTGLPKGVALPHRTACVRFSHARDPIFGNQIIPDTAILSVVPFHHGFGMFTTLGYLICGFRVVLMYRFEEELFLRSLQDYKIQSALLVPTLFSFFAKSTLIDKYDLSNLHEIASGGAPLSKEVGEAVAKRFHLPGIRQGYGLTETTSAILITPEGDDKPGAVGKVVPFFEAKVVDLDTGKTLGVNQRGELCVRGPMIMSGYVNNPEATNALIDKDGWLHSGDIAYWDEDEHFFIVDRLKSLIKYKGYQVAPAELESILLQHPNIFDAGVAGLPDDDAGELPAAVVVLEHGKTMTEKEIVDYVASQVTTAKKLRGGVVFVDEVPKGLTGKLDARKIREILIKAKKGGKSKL
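Biochemical qHTS of compounds, final roughly 60 µM downward over six points, against 10 nM purified firefly luciferase using Km concentrations of substrates (10 uM D-luciferin, 10 uM ATP) in Tris acetate pH 7.5 buffer; luminescence output.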
Rab9 promoter act – activators of Rab9 promoter. AID 485297. Huh7 Rab9 promoter-luciferase reporter, luminescence, 24 h. Potency, µM (highest dose often 9.22 µM), inactives show at the highest dose activation, negative = inhibition, most hits filed as activators. 320,000 tested, 2.8% active; further: % of control where 0% means no effect; nearly all actives have a fitted effect of over 60% in size
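Cells were plated at 1500 per well in reduced-serum medium with 10% FBS and left 2 h. Compound in DMSO was then added for 24 h at 37 °C. Reporter signal was read by luminescence after 10 min with luciferase detection reagent.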
NPC1 prom act – activators of NPC1 promoter; Potency, µM (doses to about 9.22 µM), without a hit: top-dose activation, usual class: activators; Huh7 NPC1 promoter luciferase reporter, 24 h; 320,000 tested, 2.4% active; AID 485313; further: % of control where 0% means no effect; nearly all actives have a fitted effect of over 60% in size
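Readout is luciferase luminescence, reflecting NPC1 promoter activation in stably transfected Huh7 cells after 24 h compound exposure at 37 °C in reduced-serum medium with 10% FBS.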
SMN2 splice enh – SMN2 splice variant enhancement; 210,000 tested, 2.8% active; Potency, µM (highest dose often 46.1 µM), for the others: top-dose activity change, positive = activation, usual class: activators; HEK293 SMN2-luciferase splicing reporter, luminescence, 30-36 h; AID 1458; further: % of control where 0% means no effect; nearly all actives have a fitted effect of over 55% in size
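HEK293 cells carry an SMN2 minigene-luciferase reporter in which exon 7 inclusion puts luciferase in frame. Cells were seeded at 2000 cells/well, attached for 10-12 hours, then exposed to compounds for 30-36 hours at 37C before ONE-Glo luminescence.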
ELG1 genotox – inducers of genotoxicity in HEK293T ELG1-luciferase cells | HEK293T ELG1-luciferase reporter, luminescence, 16 h | 330,000 tested, 1.3% active | Potency, µM (highest dose often 46 µM), inactives show at the highest dose activity change, positive = activation, most hits filed as activators; further: % of control where 0% means no effect; nearly all actives have a fitted effect of over 60% in size
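Genotoxicity was scored as increased ELG1-luciferase reporter signal, measured by ONE-Glo luminescence (30 min, room temperature). Compound or vehicle exposure of the HEK293T reporter cells lasted 16 hr at 37°C.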
Numbers without * were called inactive; ? = inconclusive; nt = no result shown; [ ] = remark or other dose. Shown are actives, neighbours in structure and some others; about 7.3% of the full set was active somewhere. The call rests on the fitted dose curve; in most records, active means well fitted curve in the direction sought with a large enough effect; inconclusive means small, poorly fitted or top-dose-only effect, or another doubt; inactive means no such curve, though single readings can be large; an effect the other way counts as inactive or inconclusive. Potency means the concentration at half of the fitted maximal effect.

SMILES | p53 reactivator | FLuc modulator | Rab9 promoter act | NPC1 prom act | SMN2 splice enh | ELG1 genotox
COc1ccccc1Nc1nc(NCc2ccco2)c2ccccc2n1 | 0% | 19µM* | -14% | 2% | nt | -10%
COc1ccc(NC(=O)CSCC(=O)Nc2ccc(C)c(S(=O)(=O)N3CCCCCC3)c2)cc1 | 1% | -3% | 2% | -5% | nt | -6%
CNC(=O)C1CCC(Cn2c(=O)c3sccc3n(CC(=O)Nc3cc(F)ccc3F)c2=O)CC1 (configuration not stated) | nt | 6% | nt | nt | nt | nt
Cc1ccc(OCC(=O)N/N=C\c2ccc(-c3cccc(C(=O)O)c3)o2)c(C)c1 | ? | 6.7µM* | 13% | 12% | 29% | 14%
c1ccc2sc(SN3CCOCC3)nc2c1 | 12% | 24µM* | 0% | 0% | -6% | 4%
CC(=O)c1cccc(NC(=O)CSc2ccc(-c3sc(C)nc3C)nn2)c1 | -9% | 13µM* | -3% | -5% | nt | -29%
N=C1C(c2nc(-c3ccc(F)cc3)cs2)=C(O)CN1Cc1ccc(Cl)cc1 | -3% | 2% | -3% | -3% | -10% | 13%
Cc1oc(-c2ccccc2)cc1C(=O)Nc1ccccc1 | -1% | -16% | -1% | 10% | 29% | -1%
COc1ccc(-c2c(C)nn3c(C(F)(F)F)cc(C)nc23)cc1OC | nt | -2% | nt | nt | nt | nt
Brc1ccc(-c2nnc(-c3ccc4c(c3)OCO4)o2)o1 | ? | 1.7µM* | 1µM* | 2µM* | 11µM* | ?
Oc1ccc(COc2cccc3ccccc23)c2cccnc12 | nt | -7% | -9% | 0% | nt | nt
CCOc1cc(C(=S)N2CCOCC2)ccc1OS(=O)(=O)c1ccccc1 | 0% | -1% | -4% | -3% | -34% | -2%
COC(=O)c1ccc(C)c(NC(=O)CCc2ccc(OC)c(OC)c2)c1 | 2% | 5% | -10% | 0% | -32% | -16%
O=C(CN1C(=O)S/C(=C\c2cccc(Cl)c2)C1=O)NC1C=CS(=O)(=O)C1 (configuration not stated) | 2% | -2% | 9% | -15% | nt | 9%
Cc1n[nH]c(=S)n1/N=C/c1ccc(OCc2ccc(Cl)cc2Cl)cc1 | ? | ? | 10% | 19% | ? | 13%
c1cncc(-c2nc3c(ccc4ccccc43)[nH]2)c1 | ? | 11µM* | ? | ? | 8% | 7%
O=c1cc(O)nc(-c2ccccc2)s1 | 2% | -12% | 4% | -2% | 3% | -3%
Cc1ccc(Nc2nnc(SCC(=O)Nc3cccnc3Cl)s2)cc1C | 9% | 1.1µM* | -9% | -4% | 18% | 6%
NC(=O)Nc1ccc(C(=O)OCC(=O)Nc2sccc2C(N)=O)cc1 | 9% | ? | 1% | -7% | nt | 1%
C=CCSc1n[nH]c(-c2ccc(OC)cc2)n1 | ? | 15µM* | 2µM* | 2.8µM* | 14µM* | 3.3µM*
COc1ccc(-c2noc(-c3ccc(Br)o3)n2)cc1 | 19% | 2.4µM* | 2µM* | 3.2µM* | nt | ?
O=C(Nc1ccc(F)cc1F)c1noc2c1CCC2 | ? | 15µM* | ? | ? | ? | 13%
Fc1ccccc1/C=C/c1ccc2ccccc2n1 | nt | 0.15µM* | 2.2µM* | 4µM* | 0.89µM* | 0.33µM*
CCCCc1nc2c(c3c1C[C@H](C)OC3)CN(S(=O)(=O)c1ccc(C#N)cc1)CC2 | nt | nt | nt | nt | -5%[9.22 µM] | nt
COc1ccc(C(C[N+](=O)[O-])C2(c3ccc(OC)c(OC)c3)C(=O)c3ccccc3C2=O)cc1 (configuration not stated) | -15% | 6µM* | ? | 28% | 25µM* | -13%
Cc1cc(Nc2ccc(Cl)cc2)nc(N)n1 | 3% | 19µM* | ? | ? | 16% | ?
O=C(Nc1ccc(Br)cc1F)N1CCC2(CC1)Oc1ccccc1C(=O)N2Cc1ccccc1F | nt | -1% | nt | nt | 7% | nt

Assay outcomes deposited in PubChem by National Center for Advancing Translational Sciences (NCATS).
